The list is not random: actives were taken first. Their share in the collection is about 1.8%.
SDO1 yeast rescue: compounds rescuing growth of sdo1-depleted yeast, bone marrow failure model; AID 817; z-score at 10 µM; 140,000 compounds, 0.21% hits; S. cerevisiae sdo1-depleted JHY4D growth rescue, OD600 30 h; hits give high values; pdr5 snq2 efflux-pump mutant strain;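 active = z-score above 3 at both the 24 hr and the 30 hr optical density reads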;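 note: z-score against mean and SD of all compound wells on the same plate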
Phagocyt inh: inhibitors of macrophage phagocytosis; J774A.1 macrophage IgG-bead phagocytosis, imaging; inhibition, % at 5 µM; 110,000 compounds, 0.07% hits;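 active = inhibition above the mean of the plate negative controls plus 5 SD, cut at about 13% in these data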;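 note: phagocytic index as fraction of beads internalized from green versus red external bead signal; plate controls were DMSO negative control for no effect and cytochalasin-D positive control for full effect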
Measles CPE: protection of cells from measles virus. protection (pct of control), % at 4 µM. Measles virus-infected cells, CPE protection, absorbance. 140,000 compounds, 1.5% hits. AID 841; in the data active = protection mostly above about 24%, no sharp cut-off; inactive = mostly below about 26%
An asterisk follows results filed as active; . = no result shown.

SMILES	SDO1 yeast rescue	Phagocyt inh	Measles CPE
O=C(Nc1ccc2c(c1)OCO2)C1CC(c2ccc(Cl)cc2)=NO1 (configuration not stated)	-0.88	0	40*
CC(C)[C@H](NC(=O)Nc1cccc(C(F)(F)F)c1)C(=O)O	2.2	-1	27*
CC(C)(C)N=C1SCC(C)(/C=N/O)S1 (configuration not stated)	0.11	.	55*
CCCCOc1ccc(C(=O)N/C(=C/C=C/c2ccccc2)C(=O)NCCCO)cc1	0.81	-3	48*
Cn1c(=O)c(C(=O)COC(=O)c2cc(C(F)(F)F)nc3ccccc23)c(N)n(Cc2ccccc2)c1=O	-0.25	.	7
COc1nc(N(CC(N)=O)S(=O)(=O)c2ccccc2)nc(C)c1Cl	-0.28	.	29*
COc1ccc(C2C(C(=O)OC(C)C)=C(C)N=c3s/c(=C\c4cccs4)c(=O)n32)cc1 (configuration not stated)	-1.1	-2	45*
Cc1cccc(C)c1NC(=O)NC1(C(=O)NCCCN2CCOCC2)CCCCC1	0.95	.	15
C/C(Cl)=C/Cn1c(NCCN(C)C)nc2c1c(=O)n(C)c(=O)n2C	0.96	1	6
CC(C)(C)NC(=O)NC(=O)COC(=O)c1cc(=O)[nH]c2ccccc12	0.43	-1	35*
Cc1ccc(Cn2c(SCC(=O)NCC3CCCO3)nc3c(sc4ccccc43)c2=O)cc1 (configuration not stated)	0.23	0	1
CCOC(=O)C1=C(N)OC(CCl)=C(C#N)C1c1ccsc1 (configuration not stated)	-2.1	-3	5
O=C(CSc1nc(-c2ccco2)cc(C(F)(F)F)n1)N1CCN(Cc2ccccc2)CC1	-1.8	0	18
Cc1cc2c(c(=O)n1Cc1ccc3c(c1)OCO3)C(c1cccnc1)C(C#N)=C(N)O2 (configuration not stated)	0.5	-1	6
Cc1ccc(NC(=O)COC(=O)/C(=C/c2cccs2)c2cccs2)cc1S(=O)(=O)N(C)C	-0.88	-6	19
CCCCc1c(C)nc2c(OC)cccc2c1SCCC(=O)O	0.78	0	7
CC(C)[C@H](NC(=O)NC1CCCc2ccccc21)C(=O)O (some centres not stated)	-0.04	-1	20*
COc1ccc(-c2nnc(OCc3ccccc3)c3ccccc23)cc1	-0.21	-9	34
COC(=O)c1ccccc1NC(=O)/C=C/C(=O)O	1.5	-4	34
CCn1c(SCC(=O)NCc2cccs2)nnc1-c1ccco1	1.5	4	26*
Cc1cc(C)n(-c2ccc(Cl)c(C(=O)Nc3ccc(-c4nnc5n4CCCCC5)cc3)n2)n1	-1.4	0	10
Cc1nc(N)sc1C(=O)Nc1ccccc1	0.45	1	35*
O=c1c2ccccc2oc2nc3ccn(Cc4ccncc4)c(=O)c3cc12	0.15	-3	7
CCOC(=O)c1c(C)n(C)c2ccc(OC)c(NC(=O)CN3CCN(Cc4ccccc4)CC3)c12	1.1	.	4
COc1ccc(CCCC(=O)NCc2ccccc2)cc1C	0.63	0	5
SMILES	SDO1 yeast rescue	Phagocyt inh	Measles CPE
COc1ccc(N2CC(NC(=O)NCC(C)C)CC2=O)cc1 (configuration not stated)	0.18	1	3
COC(=O)[C@@H](NC(=O)Nc1ccc(C(C)=O)cc1)C(C)C	0.82	.	104*
COc1cc(C2=NOC(C(=O)N3CCOCC3)C2)cc(OC)c1OC (configuration not stated)	0.89	-2	.
CN(C)CCCC(=O)c1ccc2c(c1)OCO2	1	.	35*
CN(C)Cc1ccccc1COc1ccccc1	-0.62	-11	3
O=C(CSc1nc2ccccc2o1)Nc1ccccc1N1CCOCC1	-1.5	1	48*
Cc1ccc(S(=O)(=O)NCc2ccco2)cc1C	0.45	1	43*
COc1ccc(Cc2nnc(SCC(=O)c3ccc(OC)cc3)o2)cc1	-0.81	0	5
Cc1cc(C)c(C)c(S(=O)(=O)NCc2ccco2)c1C	-0.98	-2	3
Brc1ccc2c(c1)OCCOCCOCCOCCOCCO2	0.55	-8	5
Nc1c(NC2CCCCC2)c2ccccc2oc1=O	-0.82	-2	24
CC(C)CC(CO)N1CCN(C(=O)c2ccc(C(C)(C)C)cc2)CCC1=O (configuration not stated)	0.92	.	19
COc1ccc(N(CC(=O)N2CCc3ccccc3C2)S(C)(=O)=O)cc1OC	0.52	0	10
CC(=O)Nc1ccc(Nc2nc(C)c([N+](=O)[O-])c(Nc3ccc(NC(C)=O)cc3)n2)cc1	-0.9	-8	18
CC(C)NC(=O)C(Sc1ccccc1)c1ccccc1 (configuration not stated)	0.12	-2	30*
CCN(CC)S(=O)(=O)c1ccc(OC)c(NC(=O)COc2ccc3c(C)cc(=O)oc3c2)c1	0.02	-9	8
Cc1ccc(Cn2c(CN3CCOCC3)nc3c2c(=O)n(C)c(=O)n3C)cc1	-0.4	.	6
CCOc1ccc2[nH]c(=O)c(CN(Cc3cccs3)Cc3nnnn3C(C)(C)CC)cc2c1	0.37	0	25
COc1ccc(C2=NN(C(=O)CSc3ncccn3)C(c3ccc(OC)cc3)C2)cc1 (configuration not stated)	-0.61	-2	63*
COc1ccc(CC(=O)Nc2ccccc2C(=O)N2CCOCC2)cc1	1.5	-9	1
COCCn1nnnc1C(C(C)C)N(Cc1cccnc1)Cc1ccccc1Cl (configuration not stated)	-0.42	5	8
O=C(c1ccccc1)N(C1=NCCCCS1)c1ccccc1	-0.02	-1	3
Clc1ccc(Nc2ncn[nH]2)cc1	1.7	.	12
CC1CN(C(=O)COc2ncnc3ccccc23)CC(C)O1 (configuration not stated)	1.1	-6	26
Cc1ccc(OCC(=O)Nc2cccc(S(=O)(=O)N3CCCCC3)c2)c([N+](=O)[O-])n1	1.2	.	29*
SMILES	SDO1 yeast rescue	Phagocyt inh	Measles CPE
C/C(CC(=O)NC1CCCC1)=N\NC(=O)Cc1csc(N)n1	1.6	-3	2
CC(=O)Nc1ccc(C(=O)c2ccccc2)cc1	-0.06	0	10
Cn1c(NCc2ccccc2)nc2c1c(=O)n(Cc1ccc(Br)cc1)c(=O)n2C	-2	0	13
Cc1cc(C)nc(Nc2n[nH]c(-c3ccc(N)cc3)n2)n1	0.73	-3	26*
O=C1OC(c2ccc(O)cc2)(c2ccc(O)cc2)c2ccccc21	0.39	.	19
CCN(CC)C(=O)Cn1c(=O)n(-c2ccccc2)c(=O)n1CC(=O)N(CC)CC	0.3	3	5
CCOC(=O)/C(=C/c1ccc(F)cc1)NC(C)=O	1.1	2	15
Cc1ccc(N=Nc2c(N)[nH]n3c(=O)c4c(nc23)CCCC4)cc1	-0.48	.	11
COC(=O)[C@@]1(Cc2ccc(F)cc2)[C@H]2c3cc(C(=O)N(C)C)n(C[C@H](O)CO)c3C[C@H]2CN1C(=O)c1ccccc1	-0.16	.	27
Cc1cccc(C(=O)/C=C2/c3ccccc3CC(C)(C)N2C)c1	-0.82	-1	4
Cc1ccc(NC2c3ccccc3C(=O)N2CCN2CCOCC2)cc1 (configuration not stated)	0.78	0	1
CC(C)CCn1c(N2CCN(Cc3ccccc3)CC2)nc2c1c(=O)[nH]c(=O)n2C	.	0	.
COC(=O)c1sccc1NC(=O)c1ccc(OC)cc1OC	-1	-5	10
Cc1cc(Br)ccc1OCC(=O)NNC(=O)c1cnccn1	0.77	-5	37*
O=C(O)C1CC(=O)N(C2CCCCC2)C1c1ccccc1 (configuration not stated)	-0.78	.	2
COCCCn1c(-c2ccco2)nc2ccccc2c1=O	0.23	0	29*
O=c1cc(NC2CCCCC2)c2ccccc2o1	-0.28	-1	20*
Cc1cc(-c2ccco2)c(C#N)c2nc3ccccc3n12	-2.7	-1	1
Cc1nc(CSc2ccc(Cl)cc2)cc(N2CCOCC2)n1	-0.14	-1	48
